Assay results as given in PubChem BioAssay (NCATS).
Records with an inconclusive call do not appear. Where a call stands in place of a potency, no number is given. The source made the active and inactive calls. The call rests on the fitted dose curve; in most records, active means well fitted curve in the direction sought with a large enough effect; inconclusive means small, poorly fitted or top-dose-only effect, or another doubt; inactive means no such curve, though single readings can be large; an effect the other way counts as inactive or inconclusive.

Tests used:
[1] = Quantitative High-Throughput drug screen in 47 multiple myeloma cell lines against the NCATS MIPE library collection: EJM_DSMZ cell viability assay (AID 1918926; further: nearly all actives have a fitted effect of over 30% in size; further: potency means the concentration at half of the fitted maximal effect)
In short: (§1)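 Primary qHTS used for cherry-picking: cells at 500/well, library compounds for 48 h (37C, 5% CO2), luminescent ATP assay.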

[2] = Quantitative High-Throughput drug screen in 47 multiple myeloma cell lines against the NCATS MIPE library collection: ARP1_JJKsccF8 cell viability assay (AID 1918928; further: nearly all actives have a fitted effect of over 40% in size; further: potency means the concentration at half of the fitted maximal effect)
In short: (§2)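 500 cells/well; MIPE 4.0 library pinned in; 48 h, 37 °C, 5% CO2; CellTiter-Glo ATP luminescence. Controls: DMSO = 100% viability, medium only = 0%.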

[3] = Quantitative High-Throughput drug screen in 47 multiple myeloma cell lines against the NCATS MIPE library collection: Karpas620_DSMZ cell viability assay (AID 1918959); further: nearly all actives have a fitted effect of over 30% in size
In short: (§3)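 Approved and investigational drugs from MIPE 4.0 were added by pin tool to 500 cells per well. After 48 hours at 37C, ATP-based CellTiter-Glo luminescence indicated remaining viability.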

[4] = Quantitative High-Throughput drug screen in 47 multiple myeloma cell lines against the NCATS MIPE library collection: JIM3_ECACC cell viability assay (AID 1918963; further: nearly all actives have a fitted effect of over 35% in size; further: potency means the concentration at half of the fitted maximal effect)
In short: as §3

[5] = Quantitative High-Throughput drug screen in 47 multiple myeloma cell lines against the NCATS MIPE library collection: INA6_PLB cell viability assay (AID 1918965; further: nearly all actives have a fitted effect of over 55% in size; further: potency means the concentration at half of the fitted maximal effect)
In short: (§4)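 Inhibition of cell viability is measured here. Each line was plated at 500 cells per well, treated with MIPE 4.0 drugs, kept 48 hours at 37C, then assayed for ATP content by CellTiter-Glo luminescence.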

[6] = Quantitative High-Throughput drug screen in 47 multiple myeloma cell lines against the NCATS MIPE library collection: H1112_PLB cell viability assay (AID 1918967; further: nearly all actives have a fitted effect of over 30% in size; further: potency means the concentration at half of the fitted maximal effect)
In short: as §1

[7] = Quantitative High-Throughput drug screen in 47 multiple myeloma cell lines against the NCATS MIPE library collection: Karpas25_ECACC cell viability assay (AID 1918968; further: nearly all actives have a fitted effect of over 35% in size; further: potency means the concentration at half of the fitted maximal effect)
In short: as §1

[8] = Quantitative High-Throughput drug screen in 47 multiple myeloma cell lines against the NCATS MIPE library collection: KMS12BM_JCRB cell viability assay (AID 1918971); further: nearly all actives have a fitted effect of over 35% in size; further: potency means the concentration at half of the fitted maximal effect
In short: (§5)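 Relative luminescence from CellTiter-Glo served as the viability signal, referenced to DMSO-treated (100%) and cell-free medium (0%) controls. Treatment lasted 48 hours at 37C with 500 cells per well.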

[9] = Quantitative High-Throughput drug screen in 47 multiple myeloma cell lines against the NCATS MIPE library collection: KMS20_JCRB cell viability assay (AID 1918973); further: nearly all actives have a fitted effect of over 45% in size; further: potency means the concentration at half of the fitted maximal effect
In short: as §1

[10] = Quantitative High-Throughput drug screen in 47 multiple myeloma cell lines against the NCATS MIPE library collection: KMS21BM_JCRB cell viability assay (AID 1918974); conditions: ATP luminescence, 48 h; viability: at 45.8 µM (top of the series); further: potency means the concentration at half of the fitted maximal effect
In short: as §1

[11] = Quantitative High-Throughput drug screen in 47 multiple myeloma cell lines against the NCATS MIPE library collection: KMM1_JCRB cell viability assay (AID 1918960); further: nearly all actives have a fitted effect of over 30% in size
In short: as §2

[12] = Quantitative High-Throughput drug screen in 47 multiple myeloma cell lines against the NCATS MIPE library collection: JIM1_ECACC cell viability assay (AID 1918964; further: potency means the concentration at half of the fitted maximal effect)
In short: as §1

[13] = Quantitative High-Throughput drug screen in 47 multiple myeloma cell lines against the NCATS MIPE library collection: KMS12PE_JCRB cell viability assay (AID 1918972); further: nearly all actives have a fitted effect of over 30% in size; further: potency means the concentration at half of the fitted maximal effect
In short: as §4

[14] = Quantitative High-Throughput drug screen in 47 multiple myeloma cell lines against the NCATS MIPE library collection: KMS26_JCRB cell viability assay (AID 1918975); further: nearly all actives have a fitted effect of over 45% in size
In short: as §5

[15] = Quantitative High-Throughput drug screen in 47 multiple myeloma cell lines against the NCATS MIPE library collection: ARD_JJKsccE7 cell viability assay (AID 1918929; further: potency means the concentration at half of the fitted maximal effect)
In short: as §1

[16] = Quantitative High-Throughput drug screen in 47 multiple myeloma cell lines against the NCATS MIPE library collection: KMS27_JCRB cell viability assay (AID 1918970); further: nearly all actives have a fitted effect of over 30% in size; further: potency means the concentration at half of the fitted maximal effect
In short: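 CellTiter-Glo luminescence after 48 h drug exposure at 37 °C; 500 cells/well, 1536-well format, pin-tool compound addition; DMSO = 100%, media-only = 0% viability.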

[17] = Quantitative High-Throughput drug screen in 47 multiple myeloma cell lines against the NCATS MIPE library collection: Karpas417_ECACC cell viability assay (AID 1918961); conditions: Karpas417 myeloma viability, CellTiter-Glo ATP luminescence, 48 h; viability (% of DMSO): at 45.8 µM (top of the series); further: potency means the concentration at half of the fitted maximal effect
In short: as §4

[18] = Quantitative High-Throughput drug screen in 47 multiple myeloma cell lines against the NCATS MIPE library collection: KHM11_PLB cell viability assay (AID 1918962); further: nearly all actives have a fitted effect of over 35% in size; further: potency means the concentration at half of the fitted maximal effect
In short: as §3

[19] = Quantitative High-Throughput drug screen in 47 multiple myeloma cell lines against the NCATS MIPE library collection: JJN3_DSMZ cell viability assay (AID 1918966; further: potency means the concentration at half of the fitted maximal effect; nearly all actives have a fitted effect of over 50% in size)
In short: as §1

[20] = Quantitative High-Throughput drug screen in 47 multiple myeloma cell lines against the NCATS MIPE library collection: AMO1_DSMZ cell viability assay (AID 1918927)
In short: as §1

CCCCCCNC(=O)n1cc(F)c(=O)[nH]c1=O
Potency [1]: inactive
Potency [2]: 8.33 µM (active)
Potency [3]: inactive
Potency [4]: 16.6 µM (active)
Potency [5]: 11.8 µM (active)
Potency [6]: 5.26 µM (active)
Potency [7]: 7.43 µM (active)
Potency [8]: 4.69 µM (active)
Potency [9]: inactive
Potency [10]: 0.332 µM (active)

CC1(C)[C@H](C(=O)O)N2C(=O)C[C@H]2S1(=O)=O
Potency [1]: inactive
Potency [2]: inactive
Potency [3]: inactive
Potency [11]: inactive
Potency [4]: inactive
Potency [12]: inactive
Potency [5]: inactive
Potency [6]: inactive
Potency [7]: inactive
Potency [13]: inactive
Potency [14]: inactive

CC(N)C12CC3CC(CC(C3)C1)C2 (configuration not stated)
Potency [1]: inactive
Potency [15]: inactive
Potency [3]: inactive
Potency [11]: inactive
Potency [4]: inactive
Potency [12]: inactive
Potency [5]: inactive
Potency [6]: inactive
Potency [7]: inactive
Potency [16]: inactive
Potency [13]: inactive
Potency [14]: inactive

CC(C(=O)O)c1ccc2c(c1)CC(=O)c1ccccc1S2 (configuration not stated)
Potency [1]: inactive
Potency [2]: inactive
Potency [11]: inactive
Potency [17]: 0.0209 µM (active)
Potency [4]: inactive
Potency [5]: inactive
Potency [6]: inactive
Potency [7]: 18.7 µM (active)
Potency [8]: inactive
Potency [10]: 0.264 µM (active)

C[C@@H](NCCCc1cccc(C(F)(F)F)c1)c1cccc2ccccc12
Potency [1]: inactive
Potency [2]: inactive
Potency [11]: inactive
Potency [18]: inactive
Potency [4]: 13.2 µM (active)
Potency [6]: inactive
Potency [7]: inactive
Potency [16]: inactive
Potency [13]: 18.7 µM (active)
Potency [14]: inactive

Cc1cccc(N(C)C(=S)Oc2ccc3ccccc3c2)c1
Potency [1]: inactive
Potency [2]: inactive
Potency [15]: 20.9 µM (active)
Potency [3]: inactive
Potency [18]: inactive
Potency [4]: inactive
Potency [5]: inactive
Potency [6]: inactive
Potency [8]: inactive
Potency [14]: inactive

COc1cc2c(Nc3ccc(Br)cc3F)ncnc2cc1OCC1CCN(C)CC1
Potency [1]: 23.5 µM (active)
Potency [3]: inactive
Potency [11]: inactive
Potency [17]: inactive
Potency [4]: inactive
Potency [5]: 9.35 µM (active)
Potency [7]: 8.33 µM (active)
Potency [8]: 18.7 µM (active)
Potency [10]: inactive

COc1cccc(N(C)C(=S)Oc2ccc3c(c2)CCCC3)n1
Potency [1]: inactive
Potency [15]: 23.5 µM (active)
Potency [4]: inactive
Potency [5]: 16.6 µM (active)
Potency [6]: inactive
Potency [14]: inactive

CC(=O)CC(c1ccccc1)c1c(O)c2ccccc2oc1=O (configuration not stated)
Potency [1]: inactive
Potency [2]: inactive
Potency [15]: inactive
Potency [3]: inactive
Potency [11]: inactive
Potency [18]: inactive
Potency [4]: inactive
Potency [5]: inactive
Potency [6]: inactive
Potency [7]: inactive
Potency [16]: inactive
Potency [13]: inactive
Potency [9]: inactive
Potency [14]: inactive

O=S(=O)(O)CCS
Potency [1]: inactive
Potency [2]: inactive
Potency [3]: inactive
Potency [11]: inactive
Potency [5]: inactive
Potency [6]: inactive
Potency [16]: 16.6 µM (active)

S=P(N1CC1)(N1CC1)N1CC1
Potency [1]: inactive
Potency [2]: inactive
Potency [3]: inactive
Potency [4]: inactive
Potency [19]: 0.0118 µM (active)
Potency [7]: inactive
Potency [16]: 0.469 µM (active)
Potency [13]: inactive
Potency [14]: inactive

OCc1ccc(-c2nn(Cc3ccccc3)c3ccccc23)o1
Potency [1]: inactive
Potency [2]: inactive
Potency [11]: inactive
Potency [18]: 2.64 µM (active)
Potency [4]: inactive
Potency [7]: 9.35 µM (active)
Potency [16]: inactive
Potency [8]: 10.5 µM (active)
Potency [9]: 1.87 µM (active)

COc1cnc(NS(=O)(=O)c2ccc(N)cc2)nc1
Potency [1]: inactive
Potency [2]: inactive
Potency [17]: 11.8 µM (active)
Potency [4]: inactive
Potency [6]: inactive
Potency [13]: 14.8 µM (active)
Potency [14]: inactive

O=C(O)CSCC(=O)NC1CCSC1=O (configuration not stated)
Potency [1]: inactive
Potency [2]: inactive
Potency [15]: inactive
Potency [3]: inactive
Potency [18]: inactive
Potency [4]: inactive
Potency [6]: inactive
Potency [7]: inactive
Potency [16]: inactive
Potency [8]: inactive
Potency [13]: inactive
Potency [14]: inactive

CC1CC2C3CCC4=CC(=O)C=C[C@]4(C)[C@@]3(F)[C@@H](O)C[C@]2(C)[C@@]1(O)C(=O)CO (some centres not stated)
Potency [1]: inactive
Potency [20]: 0.833 µM (active)
Potency [18]: 0.833 µM (active)
Potency [4]: inactive
Potency [12]: 0.0023 µM (active)
Potency [6]: inactive
Potency [7]: 0.209 µM (active)
Potency [16]: inactive
Potency [13]: inactive

N[C@@H](Cc1ccc(O)c(O)c1)C(=O)O
Potency [1]: inactive
Potency [15]: inactive
Potency [3]: inactive
Potency [11]: inactive
Potency [4]: inactive
Potency [12]: inactive
Potency [6]: inactive
Potency [7]: inactive
Potency [13]: inactive

Cc1ccnc2c1NC(=O)c1cccnc1N2C1CC1
Potency [1]: inactive
Potency [2]: inactive
Potency [3]: inactive
Potency [12]: inactive
Potency [16]: 1.87 µM (active)
Potency [8]: inactive
Potency [13]: inactive
Potency [14]: inactive
